Assay outcomes from PubChem.
KCNQ2 block: blocks the rat KCNQ2 potassium channel; CHO-K1 KCNQ2, FluxOR thallium flux, 20 min; active compounds read low; 310,000 compounds, 1.1% hits; B-score at 10 µM; AID 2156;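 active = fluorescence ratio B-score at most minus 3 library SDs, with starting brightness B-score within 2 library SDs, cut at about -5.5 in these data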
Target sequence (O88943 whole entry, looked up): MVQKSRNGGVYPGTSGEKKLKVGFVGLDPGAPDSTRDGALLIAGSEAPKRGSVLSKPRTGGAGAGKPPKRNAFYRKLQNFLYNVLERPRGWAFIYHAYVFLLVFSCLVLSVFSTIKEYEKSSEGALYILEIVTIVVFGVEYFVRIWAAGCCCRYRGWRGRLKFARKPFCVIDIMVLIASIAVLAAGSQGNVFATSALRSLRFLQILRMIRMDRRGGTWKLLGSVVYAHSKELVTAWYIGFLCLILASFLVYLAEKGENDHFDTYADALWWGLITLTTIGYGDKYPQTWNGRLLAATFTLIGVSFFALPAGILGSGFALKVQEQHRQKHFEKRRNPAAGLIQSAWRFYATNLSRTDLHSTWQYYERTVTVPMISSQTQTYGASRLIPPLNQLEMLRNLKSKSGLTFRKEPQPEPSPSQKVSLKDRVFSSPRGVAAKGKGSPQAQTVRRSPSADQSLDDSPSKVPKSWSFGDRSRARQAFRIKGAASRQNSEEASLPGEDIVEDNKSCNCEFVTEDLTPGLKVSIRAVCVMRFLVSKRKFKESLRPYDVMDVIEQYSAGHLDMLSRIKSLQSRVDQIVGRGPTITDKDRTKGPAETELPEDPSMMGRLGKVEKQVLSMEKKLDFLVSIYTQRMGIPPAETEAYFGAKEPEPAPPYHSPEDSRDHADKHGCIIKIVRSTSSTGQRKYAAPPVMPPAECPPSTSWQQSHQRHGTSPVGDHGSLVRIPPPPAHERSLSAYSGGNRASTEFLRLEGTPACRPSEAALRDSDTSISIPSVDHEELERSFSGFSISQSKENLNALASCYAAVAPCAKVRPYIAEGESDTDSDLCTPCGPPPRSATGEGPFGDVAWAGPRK
KCNQ2 enhance: KCNQ2 (rat) channel potentiation; CHO-K1 KCNQ2, FluxOR thallium flux fluorescence; active compounds read high; B-score at 10 µM; 310,000 compounds, 0.54% hits; AID 2239;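 active = fluorescence ratio B-score at least 3 SD of library B-scores, with initial fluorescence B-score within 3 of them, cut at about 5.3 in these data; same plate scores as AID 2156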;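 note: B-score of peak minus minimum over baseline fluorescence ratio after K+ and Tl+ stimulus; positive B-score means potentiation of KCNQ2 with more thallium influx and brighter signal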
Large screens that a line does not name were inactive. Sampled rows, rich in hits. Any-hit rate of the full collection: about 1.6%.

Cc1ccn2c(Nc3ccccc3C)c(-c3ccncc3)nc2c1	none (no result: KCNQ2 enhance)
O=C(Cc1ccccc1)Nc1nc(=O)c2ccccc2s1	none
Cc1ccc(Cl)cc1N1CCN(Cc2cc3c(cc2O)CCC3)CC1	KCNQ2 block -6
CN(CC(=O)Nc1ccc(Cl)cc1)C(=O)c1cc(-c2cccs2)nn1-c1ccccc1	KCNQ2 block -7.6
COc1ccc(CCN(C)CC(=O)Nc2cc(C)nc3ccccc23)cc1OC	none (no result: KCNQ2 enhance)
Cc1sc2nc(SCc3nc(-c4ccccc4)no3)n(-c3ccccc3)c(=O)c2c1C	KCNQ2 block -9
Cc1ccc2c(c1)C(=O)CC(c1ccc3c(c1)OCCO3)O2 (stereo not given)	none
COc1ccc2c3c(cccc13)C(=O)CC2	none (no result: KCNQ2 enhance)
CCN1CCN(S(=O)(=O)c2cc(OCC(=O)NC3CCCCC3)c(C)cc2Cl)CC1	KCNQ2 enhance 10.8
COc1cc(NC(=O)c2cc(C)nc3ccccc23)cc(OC)c1OC	none (no result: KCNQ2 enhance)
CSCCC(NC(=O)c1ccc(Cl)cc1Cl)C(=O)OC1CCCCC1=O (stereo not given)	KCNQ2 block -8.1
COc1ccccc1NC(=O)/C(C#N)=C/c1cccnc1	none (no result: KCNQ2 enhance)
CC1(C)CN=C(N(Cc2ccccc2)C(=O)Nc2ccccc2)S1	KCNQ2 block -6.36
CCc1nc(Nc2ccc3c(c2)OCCO3)c2oc3ccccc3c2n1	none (no result: KCNQ2 enhance)
Cc1[nH]n(-c2ccccc2)c(=O)c1C(C[N+](=O)[O-])c1ccc(Br)cc1 (stereo not given)	none (no result: KCNQ2 enhance)
CC(=O)N(CCC1(c2ccc(C)cc2)CCOC(C(C)C)C1)Cc1ccco1 (stereo not given)	KCNQ2 block -6
CN1CCc2c1nc1ccccc1c2N=C1CCCN1Cc1ccccc1	none
CCCN(CCC)C(=O)Cn1c(=O)c2sccc2n2c(=S)sc(-c3ccccc3)c12	none (no result: KCNQ2 enhance)
CCOc1ccc(S(=O)(=O)N(CC)CC(=O)NCc2cccnc2)cc1C	none (no result: KCNQ2 enhance)
COc1ccc(N2C(=O)CC(N3CCN(S(=O)(=O)c4cc(C)ccc4C)CC3)C2=O)cc1 (stereo not given)	none (no result: KCNQ2 enhance)
OCCNc1ncnc2c1c(-c1ccccc1)c(-c1ccccc1)n2Cc1ccco1	none (no result: KCNQ2 enhance)
CN(C)/C=C/C1=C([N+](=O)[O-])C(c2cccc([N+](=O)[O-])c2)NC(=O)N1 (stereo not given)	none
Oc1c(Cl)cc(Cl)cc1CNc1nc2ccccc2[nH]1	KCNQ2 block -6.17
CCCC(C1=C(O)CC(C)(C)CC1=O)C1C(=O)CC(C)(C)CC1=O (stereo not given)	none (no result: KCNQ2 enhance)
Brc1ccccc1OCCNCc1ccccc1	none (no result: KCNQ2 enhance)
Cc1noc(C)c1COc1ccc(C(=O)NCCc2ccccn2)cc1	none (no result: KCNQ2 enhance)
Cc1ccccc1COn1nnc2ccc(S(=O)(=O)N3CCOCC3)cc21	KCNQ2 block -6.7
COc1ccccc1N1CCN(Cc2nc(N)nc(Nc3ccc(C)c(Cl)c3)n2)CC1	KCNQ2 enhance 8.9
COc1ccc(OCC(=O)NNC(=O)c2ccccc2OCc2c(C)noc2C)cc1	none
O=C(NCC1(c2ccccc2)CCCC1)C1(c2ccccc2)CCCC1	KCNQ2 block -7.04
CC(C)Cn1c(-c2ccco2)csc1=Nc1cccnc1	KCNQ2 block -6.3
O=C(C/C=N/OCc1c(Cl)cccc1Cl)c1cnc(-c2ccccc2)s1	none (no result: KCNQ2 enhance)
NC(=O)c1ccc(NC(=O)COC(=O)C2(c3ccccc3F)CCCC2)cc1	none
COc1ccccc1NC(=O)c1csc2c1CCCC2	none (no result: KCNQ2 enhance)
COc1cccc2cc(C(=O)NCCc3c[nH]c4ccccc34)c(=O)oc12	none (no result: KCNQ2 enhance)
COc1ccc(OC)c(CNn2c(-c3cccc(C)c3)nc3ccccc3c2=O)c1	KCNQ2 block -5.69
COc1cc(/C=C/c2ccc3cccc(OC)c3n2)c(OC(C)=O)c([N+](=O)[O-])c1	KCNQ2 block -5.6
CC(C)N(Cc1nccn1C)C(=O)c1cc(COc2ccc(F)cc2Cl)on1	none
COc1ccc(C(C#N)=C2C=CC(=NO)C=C2)cc1	KCNQ2 block -5.73
CC(C)CN(CC(C)C)C1=N/C(=C\c2ccco2)C(=O)N1c1ccccc1	KCNQ2 block -7.4
CN(C)c1ccc(S(=O)(=O)N(C)C)cc1NC(=O)Cc1cccc2ccccc12	KCNQ2 block -7.5
CCCn1c(=O)c(C(=O)NCc2ccccc2Cl)c(O)c2ccccc21	none (no result: KCNQ2 enhance)
Cc1ccc(S(=O)(=O)NCCc2cccs2)cc1	none
Cc1cccc(-c2cc(C(=O)N/N=C/c3cccnc3)c3ccccc3n2)c1	none (no result: KCNQ2 enhance)
O=C(Nc1csc(Cc2c(Cl)cccc2Cl)n1)NN1CCOCC1	KCNQ2 enhance 6.08
Cn1c(N)c(S(=O)(=O)N2CCN(Cc3ccccc3)CC2)c(=O)n(C)c1=O	none
O=C(Nc1ccccn1)c1cccc(S(=O)(=O)N2CCc3ccccc3C2)c1	none (no result: KCNQ2 enhance)
O=[N+]([O-])c1ccc(Cl)c(/C=N/N2CCN(Cc3ccccc3)CC2)c1	none (no result: KCNQ2 enhance)
COC(=O)c1cn(NC(=O)Cc2cccc(C(F)(F)F)c2)c(=O)c2ccccc12	none
COc1ccc(OC)c(NC(=O)c2c3c(nc4ccccc24)CCC3)c1	KCNQ2 block -6.1
